Several values for one entry are separate records, joined by “and”; a condition that tells them apart may be missing. Identical values can stand only once. Inconclusive results are not listed. Some compounds were tested as several samples or in several runs, with calls that do not always agree. Activity calls are given as the source filed them. Unless noted, the call rests on the fitted dose curve; in most records, active means well fitted curve in the direction sought with a large enough effect in the repeat runs; inconclusive means weak or mixed curves; inactive means no such curve, though single readings can be large; an effect the other way counts as inactive or inconclusive.

Experiment [1] in a line: qHTS assay to identify small molecule antagonists of the estrogen receptor alpha (ER-alpha) signaling pathway using the BG1 cell line in the presence of 0.1 nM 17-beta-estradiol - cell viability counter screen (AID 1259241). Further: nearly all actives have a fitted effect of over 40% in size. The method in brief:
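Following 5 days in phenol red-free medium with charcoal-stripped serum, VM7Luc4E2 cells received test compounds alongside 0.1 nM 17beta-estradiol (final) at 37C for 22 hr. Live cells were then quantified via protease-substrate fluorescence.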

Experiment [2] in a line: qHTS assay to identify small molecule antagonists of the androgen receptor (AR) signaling pathway using the MDA cell line in the presence of 0.5 nM R1881 - cell viability counter screen (AID 1259242). Further: nearly all actives have a fitted effect of over 45% in size. Further: potency means the concentration at half of the fitted maximal effect. The method in brief: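 Fluorescence from CellTiter-Fluor, which reports protease activity of live cells, was read 30 min after reagent addition to MDA-kb2 cells that had been incubated 16 hr with compound and 0.5 nM R1881.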

Experiment [3] in a line: qHTS assay to identify small molecule HDAC inhibitors (AID 1259364). Further: nearly all actives have a fitted effect of over 45% in size. Further: potency means the concentration at half of the fitted maximal effect. The method in brief: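 Endogenous HDAC class I/II activity was measured in wild-type HCT-116 cells by HDAC-Glo luminescence after 2 h compound treatment.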
Experiment [4] can be described thus: qHTS assay to identify small molecule HDAC inhibitors - cell viability counter screen (AID 1259365). Further: series mostly up to about 92 µM; nearly all actives have a fitted effect of over 50% in size. The method in brief:
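HCT-116 wild-type, overnight attachment; 2hr drug exposure, 37C; CellTiter-Glo luminescent ATP readout after 30min RT.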

A short description of experiment [5]: qHTS assay to identify small molecule agonists of the sonic hedgehog signaling (Shh) pathway - cell viability counter screen (AID 1259366). Further: nearly all actives have a fitted effect of over 50% in size. Further: potency means the concentration at half of the fitted maximal effect. In short, it runs like this:
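Compounds in DMSO were pin-transferred onto 3T3 Gli1-Luc cells that had settled 4hr; plates then stood 24hr at 37C and 5% CO2. One hour before the end, CellTiter-Fluor was added and fluorescence recorded.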

The nature of experiment [6]: qHTS assay to identify small molecule antagonists of the sonic hedgehog signaling (Shh) pathway - cell viability counter screen (AID 1259367). Further: nearly all actives have a fitted effect of over 55% in size. Further: potency means the concentration at half of the fitted maximal effect. In short, it runs like this:
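After a 4 hr settling period, 3T3 Gli1-Luc cells were treated with DMSO-dissolved chemicals and conditioned medium, kept 24 hr at 37C in 5% CO2, and assayed for viability by CellTiter-Fluor fluorescence following 1 hr reagent incubation.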

Experiment [7] is described as follows: qHTS assay to identify small molecule agonists of the sonic hedgehog signaling (Shh) pathway (AID 1259368; calls by dose curve; further: nearly all actives have a fitted effect of over 15% in size; further: potency means the concentration at half of the fitted maximal effect). In short, it runs like this:
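Luminescent signal was taken as a measure of Gli1-controlled luciferase expression in stably transfected NIH/3T3-derived cells that had been treated for 24 hr with compounds delivered in DMSO.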

The nature of experiment [8]: qHTS assay to identify small molecule phospholipidosis (PLD) inducers (AID 1259344; active means well fitted curve in the direction sought with a large enough effect; an effect the other way counts as inactive or inconclusive). In short, it runs like this:
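HepG2 cells grown on collagen I take up LipidTOX Red while exposed to compound for 24 h; after fixation they are imaged at 20x and pit metrics are extracted.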

Experiment [9] has as its target Estrogen receptor (Homo sapiens) (UniProt P03372). In words: qHTS assay to identify small molecule antagonists of the estrogen receptor alpha (ER-alpha) signaling pathway using the BG1 cell line in the presence of 0.1 nM 17-beta-estradiol (AID 1259244). Further: nearly all actives have a fitted effect of over 50% in size. The method in brief: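 Quantitative high-throughput screen in VM7Luc4E2 cells: compound plus 0.1 nM E2 (final), 22 h, 37C, 5% CO2; ONE-Glo added, 30 min room temperature, luminescence measured.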

Estrogen receptor (Homo sapiens), sequence (P03372 whole entry, looked up): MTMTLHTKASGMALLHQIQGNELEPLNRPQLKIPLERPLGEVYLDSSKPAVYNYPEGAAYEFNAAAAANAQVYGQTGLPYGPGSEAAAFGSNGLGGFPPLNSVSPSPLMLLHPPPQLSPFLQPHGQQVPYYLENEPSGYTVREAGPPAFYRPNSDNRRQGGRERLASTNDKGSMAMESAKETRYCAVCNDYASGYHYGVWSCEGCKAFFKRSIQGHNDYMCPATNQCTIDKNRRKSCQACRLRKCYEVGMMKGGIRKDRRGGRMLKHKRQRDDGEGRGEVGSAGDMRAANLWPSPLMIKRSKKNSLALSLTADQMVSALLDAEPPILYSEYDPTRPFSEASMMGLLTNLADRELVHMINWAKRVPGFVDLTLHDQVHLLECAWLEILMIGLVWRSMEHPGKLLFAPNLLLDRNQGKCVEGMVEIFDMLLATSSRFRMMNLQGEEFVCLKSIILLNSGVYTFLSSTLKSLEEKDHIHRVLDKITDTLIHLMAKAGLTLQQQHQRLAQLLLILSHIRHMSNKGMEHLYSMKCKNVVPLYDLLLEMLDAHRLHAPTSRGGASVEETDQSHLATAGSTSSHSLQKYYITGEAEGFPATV

As for `CNN`, the Potency result in [1], in experiment [2], in experiment [3], in experiment [4], in experiment [5] and in experiment [6] was “inactive” in each case. Further, the Potency result in experiment [7] was “inactive”.
As for `Oc1ccc2[nH]cc(CCCCN3CC=C(c4ccccc4)CC3)c2c1`, the Potency result in experiment [1], in experiment [2], in [3], in experiment [4], in [6] and in [7] was “inactive” each time. Moreover, the call in [8] was inactive.
For the compound `CCCCCCCCCCCCCCn1cc[n+](C)c1`, the Potency entry in experiment [1], in experiment [3], in [4] and in experiment [7] was “inactive” throughout. Besides, the Potency in experiment [2] is 30.7 µM (active) and 34 µM (active) and inactive; in experiment [5], 17.3 µM (active) and 24.1 µM (active); in experiment [6], 19.4 µM (active) and 27 µM (active).
`Clc1ccc(C2(Cn3cncn3)OCCO2)c(Cl)c1`: the Potency entry in experiment [1], in experiment [2], in experiment [3], in experiment [4], in [5] and in experiment [7] was “inactive” in each case. In addition, in experiment [8], the result was inactive.
`COc1ccc2[nH]cc(CCN(C(C)C)C(C)C)c2c1`: the Potency entry in experiment [1], in experiment [2], in experiment [3], in experiment [4], in [5] and in experiment [6] was “inactive” throughout. Besides, the Potency entry in [7] is “inactive”. Besides, in experiment [8], the result was inactive.
For `Clc1ccc(C(Cl)(Cl)Cl)cc1Cl`, the Potency entry in experiment [1], in experiment [2], in experiment [4], in experiment [5], in [6] and in experiment [7] was “inactive” throughout. Further, the Potency in [3] was 15 µM (active).
As for `CC(Cc1ccc2c(c1)OCO2)NO` (configuration not stated), the Potency result in experiment [1], in experiment [2], in [3], in experiment [4], in experiment [5] and in experiment [6] was “inactive” throughout. Also, the Potency result in [7] is “inactive”. Further, the compound was called inactive in experiment [8].
`CC(C)c1c(CN(C)C(C)Cc2ccccc2)n(C)n(-c2ccccc2)c1=O` (configuration not stated): the Potency entry in experiment [1], in [2], in [3], in experiment [4], in experiment [5] and in experiment [6] was “inactive” in each case. In experiment [7], the Potency entry was “inactive”. In [8], the result was inactive.
Turning to `CN(C)CCc1c[nH]c2ccccc12`, the Potency result in [1], in experiment [2], in experiment [3], in experiment [4], in experiment [5] and in [7] was “inactive” each time. For the same compound, the result in experiment [8] was inactive.
As for `CN/C(=N\[N+](=O)[O-])NCc1cnc(Cl)s1`, the Potency entry in experiment [1], in experiment [2], in experiment [3], in [4], in experiment [5] and in [6] was “inactive” in each case. Also, in [7], the Potency entry is “inactive”.
Regarding `COc1ccc2c3c1O[C@H]1[C@H](O)CC[C@H]4[C@@H](C2)N(C)CC[C@@]341`, the Potency result in experiment [1], in experiment [2], in experiment [3], in experiment [5], in experiment [6] and in experiment [7] was “inactive” throughout. In addition, the outcome in [8] was inactive.
As for `Brc1cccc(-c2ccccc2)c1`, the Potency entry in experiment [1], in experiment [2], in experiment [9], in [3], in experiment [5] and in experiment [6] was “inactive” throughout. In addition, the Potency result in [7] was “inactive”.
With `Cc1c([N+](=O)[O-])cc2c(c1[N+](=O)[O-])C(C)(C)CC2(C)C`, the Potency result in experiment [1], in [2], in experiment [3], in experiment [4], in [5] and in experiment [6] was “inactive” in each case. Also, the Potency entry in [7] is “inactive”.
As for `CC(C)Br`, the Potency entry in experiment [1], in [2], in experiment [3], in experiment [4], in [5] and in experiment [7] was “inactive” throughout.
In the case of `CCCC[N+]1(C)CCCC1` (tested in a mixture with another compound), the Potency entry in [1], in experiment [2], in experiment [3], in [4], in experiment [5] and in experiment [6] was “inactive” each time. For the same compound, in experiment [7], the Potency entry was “inactive”.
Regarding `CC(=O)[O-].CC(=O)[O-].[Co+2]`, the Potency entry in experiment [1], in experiment [2], in experiment [3] and in experiment [4] was “inactive” in each case. The Potency in [7] is 54.5 µM (active).

For the origin of these results see PubChem BioAssay (Tox21).
